Records with an inconclusive call do not appear. Calls of active or inactive are those of the source. Rule for the calls: active = hit-call score of the fitted dose curve at least 0.9, where 1 is the maximum; inconclusive = response in the unintended direction; inactive = score below 0.9.
The molecules below were run against Estrogen receptor (Homo sapiens) + Estrogen receptor beta (Homo sapiens) (UniProt P03372+Q92731) (assay: OT_ER_ERaERb_1440: Odyssey Thera (OT) 24-hour HEK293T Protein-Complementation Assay for Estrogen Receptor-alpha/-beta Homodimer (AID 2283356);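 note: heteromer of ER alpha and ER beta binding domains; hits raise reporter fluorescence and both agonists and antagonists give an increase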).
Sequence of Estrogen receptor (Homo sapiens) + Estrogen receptor beta (Homo sapiens) (P03372 whole entry, looked up, the tested form may be a part): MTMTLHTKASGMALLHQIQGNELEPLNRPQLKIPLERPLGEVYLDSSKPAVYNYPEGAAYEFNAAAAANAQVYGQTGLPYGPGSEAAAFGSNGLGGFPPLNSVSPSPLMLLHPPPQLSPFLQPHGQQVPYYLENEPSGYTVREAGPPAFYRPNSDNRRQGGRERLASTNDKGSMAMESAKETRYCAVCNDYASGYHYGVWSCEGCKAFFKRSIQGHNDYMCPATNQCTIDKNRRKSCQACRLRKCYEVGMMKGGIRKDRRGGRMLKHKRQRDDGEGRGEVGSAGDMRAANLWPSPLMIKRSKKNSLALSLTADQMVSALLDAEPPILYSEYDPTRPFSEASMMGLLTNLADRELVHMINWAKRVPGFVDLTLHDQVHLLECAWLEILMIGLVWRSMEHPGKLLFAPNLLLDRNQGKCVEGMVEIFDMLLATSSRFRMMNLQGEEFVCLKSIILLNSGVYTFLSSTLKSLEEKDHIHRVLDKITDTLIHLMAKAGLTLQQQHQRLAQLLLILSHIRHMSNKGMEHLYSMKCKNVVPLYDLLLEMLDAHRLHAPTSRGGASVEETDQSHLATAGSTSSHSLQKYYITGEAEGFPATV
Sequence of Estrogen receptor (Homo sapiens) + Estrogen receptor beta (Homo sapiens) (Q92731 whole entry, looked up, the tested form may be a part): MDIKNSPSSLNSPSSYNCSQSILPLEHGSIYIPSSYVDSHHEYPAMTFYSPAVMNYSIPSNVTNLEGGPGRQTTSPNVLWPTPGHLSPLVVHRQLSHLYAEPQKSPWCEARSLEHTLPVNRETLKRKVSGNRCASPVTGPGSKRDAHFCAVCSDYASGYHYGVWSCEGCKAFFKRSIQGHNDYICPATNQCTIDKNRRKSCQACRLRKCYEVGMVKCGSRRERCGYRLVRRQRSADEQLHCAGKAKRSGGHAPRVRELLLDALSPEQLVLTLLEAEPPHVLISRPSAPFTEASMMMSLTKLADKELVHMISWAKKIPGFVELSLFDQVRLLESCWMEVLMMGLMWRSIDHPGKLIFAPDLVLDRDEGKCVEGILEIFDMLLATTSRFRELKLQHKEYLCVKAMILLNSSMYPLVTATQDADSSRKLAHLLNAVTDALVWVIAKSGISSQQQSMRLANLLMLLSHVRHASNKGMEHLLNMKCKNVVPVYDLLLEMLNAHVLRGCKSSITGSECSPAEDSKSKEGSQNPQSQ
Outline: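 Stable HEK293T PCA line, ERα LBD 310-547 + ERβ LBD 263-489 fused to reporter fragments; 24 h treatment; fluorescence read by laser scanning cytometry; positive fitting direction relative to DMSO.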

| Compound | outcome | AC50 |
| --- | --- | --- |
| [Na+] | inactive |  |
| CN(C)C(=O)Nc1ccccc1 | inactive |  |
| CCCC(O)C(CC)CO (stereo not drawn) | inactive |  |
| CC(CCO)CC(C)(C)C (stereo not drawn) |  | 40.9 µM (active) |
| CCCCCCCCCCOC(=O)c1ccccc1C(=O)OCCCCCCCC | inactive |  |
| CCC(C)(CCCC(C)C)OC(C)=O (stereo not drawn) | inactive |  |
| COc1cc(OC)c2ccc(=O)oc2c1 | inactive |  |
| CC(C)N(c1ccccc1)C(C)C | inactive |  |
| C=CC(C)CCCC(C)(C)O (stereo not drawn) | inactive |  |
| c1ccc(Cc2ccccc2)cc1 | inactive |  |
| CN(C)C | inactive |  |
| CCCCOCCOCCO | inactive |  |
| C=CCCCCCCCCC(=O)OCC | inactive |  |
| CC1COC(=O)O1 (stereo not drawn) | inactive |  |
| O=C(OCc1ccccc1)c1ccccc1O |  | 44.5 µM (active) |
| CCCc1ccc(N)cc1 | inactive |  |
| CCC(C)(C)C1CCC(OC)CC1 (stereo not drawn) | inactive |  |
| CCCO | inactive |  |
| CCCCCCCCCO | inactive |  |
| CC(C)C(=O)c1ccccc1 | inactive |  |
| CC(C)(C)C1CCC(O)CC1 (stereo not drawn) | inactive |  |
| FC(F)(F)c1ccc(Cl)c(Cl)c1 | inactive |  |
| CCCCCC1CCC(=O)O1 (stereo not drawn) | inactive |  |
| CCO[Si](CC)(OCC)OCC | inactive |  |
| CC(=O)c1ccc(O)cc1 | inactive |  |
| CCCCCCCCCCCCS | inactive |  |
| CCCC1CCC(=O)CC1 | inactive |  |
| COC(=O)c1ccc(C(=O)OC)cc1 | inactive |  |
